LYPLA2 counter – LYPLA2 inhibitors, primary screen, counter-screen for PME1 inhibitor project, biochemical, fluorescence polarization, FP-Rh probe ABPP | Acyl-protein thioesterase 2 (Homo sapiens), O95372 | recombinant LYPLA2 | inhibition, % at 5.9 µM | 320,000 tested, 0.38% active | AID 2177, 2009;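 active = inhibition above the screen-wide mean plus 3 SD, limit set per campaign, cut at about 26% in these data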;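 note: 0% = LYPLA2 with DMSO and 100% = wells lacking LYPLA2 enzyme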
PAD4 inh – human PAD4 inhibitors, primary screen, biochemical, fluorescence polarization, 1536-well format | recombinant PAD4, RCA probe fluorescence polarization | inhibition, % at 6.36 µM | 330,000 tested, 0.41% active;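 active = percent inhibition above a cutoff equal to the mean of all tested compounds plus 3 SD, cut at about 15% in these data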;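 note: 0% = PAD4 with RCA probe and DMSO and 100% = probe without PAD4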
Target sequence (Q9UM07 whole entry, looked up): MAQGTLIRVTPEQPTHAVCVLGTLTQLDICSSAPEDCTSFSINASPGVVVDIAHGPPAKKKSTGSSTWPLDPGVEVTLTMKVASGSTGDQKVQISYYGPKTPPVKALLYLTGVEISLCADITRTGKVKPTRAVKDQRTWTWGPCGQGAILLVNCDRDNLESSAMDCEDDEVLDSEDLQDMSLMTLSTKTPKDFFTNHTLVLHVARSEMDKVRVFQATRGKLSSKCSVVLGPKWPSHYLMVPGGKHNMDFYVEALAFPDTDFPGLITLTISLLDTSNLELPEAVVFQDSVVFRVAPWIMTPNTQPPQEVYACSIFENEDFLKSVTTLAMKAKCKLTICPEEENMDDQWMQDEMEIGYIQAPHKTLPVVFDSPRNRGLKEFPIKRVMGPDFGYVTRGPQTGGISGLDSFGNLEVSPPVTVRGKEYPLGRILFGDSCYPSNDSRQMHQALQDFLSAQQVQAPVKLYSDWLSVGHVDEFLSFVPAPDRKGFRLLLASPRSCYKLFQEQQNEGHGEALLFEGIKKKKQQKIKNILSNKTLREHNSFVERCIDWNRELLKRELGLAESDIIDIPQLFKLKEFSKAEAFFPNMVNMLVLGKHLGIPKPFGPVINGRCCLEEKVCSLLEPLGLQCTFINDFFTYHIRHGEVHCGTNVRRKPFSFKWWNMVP
PME-1 primary – PME-1 inhibitors via competitive probe labeling, primary screen, biochemical, fluorescence polarization, FP-Rh probe, HTS; Protein phosphatase methylesterase 1 (Homo sapiens), Q9Y570; recombinant PME-1; inhibition, % at 5.9 µM; 320,000 tested, 0.53% active;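 active = inhibition above the campaign mean of all compounds plus 3 SD, cut at about 26% in these data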;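 note: competitive labeling of PME-1 active site by serine hydrolase directed probe; 0% = PME-1 with DMSO and 100% = wells lacking PME-1 enzyme; inhibitors block probe labeling so polarization falls and inhibition rises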
GSTO1 inh – inhibitors of recombinant GSTO1, primary screen, counter-screen for RBBP9 inhibitor project, biochemical, fluorescence polarization | inhibition, % at 5.96 µM | activity-based probe fluorescence polarization | AID 1974, 2009 | Glutathione S-transferase omega-1 (Homo sapiens), P78417 | 300,000 tested, 1.1% active;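 active = inhibition above the campaign mean inhibition plus 3 SD, cut at about 35% in these data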;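 note: 0% = GSTO1-1 with DMSO and 100% = wells lacking GSTO1-1 enzyme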
Fam108B inh – mouse Fam108B serine hydrolase inhibitors, primary screen, counter-screen for RBBP9 inhibitor project, biochemical, fluorescence polarization | recombinant Fam108B, FP-Rh probe fluorescence polarization | inhibition, % at 9.51 µM | 300,000 tested, 0.33% active | AID 1947, 2009;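 active = inhibition above the screen mean inhibition plus 3 SD, computed separately per campaign, cut at about 18% in these data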;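 note: inhibitors lower polarization as less probe binds the enzyme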
LYPLA1 counter – LYPLA1 inhibitors, primary screen, counter-screen for PME1 inhibitor project, biochemical, fluorescence polarization, FP-Rh probe ABPP | recombinant LYPLA1 | AID 2174, 2009 | 320,000 tested, 0.16% active | Acyl-protein thioesterase 1 (Homo sapiens), O75608 | inhibition, % at 5.9 µM;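 active = inhibition above the mean of all tested compounds plus 3 SD, set per campaign, cut at about 14% in these data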;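 note: inhibitors block serine hydrolase probe labeling of LYPLA1 so polarization falls; 0% = enzyme with DMSO and 100% = wells lacking LYPLA1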
Starred values were filed as active, the others as inactive; · = no result given. In the library only some 1.8% were active in any assay of this set; here they are far more common.

SMILES	LYPLA2 counter	PAD4 inh	PME-1 primary	GSTO1 inh	Fam108B inh	LYPLA1 counter
Cc1ccc(Cn2ccsc2=NC(=O)CCl)cc1	3.6	2.7	-0.1	83.8*	-5.9	-0.3
Cc1oc2cc(OCc3cnn(-c4ccccc4)c3)ccc2c(=O)c1Oc1ccccc1F	-4.6	3.0	-1.3	2.6	-3.5	-3.9
COc1cc(C2C(C#N)=C(N)OC3=C2C(=O)CCC3)c([N+](=O)[O-])cc1OC (stereo not drawn)	-1.5	-6.4	-27.6	37.5*	19.1*	-8.9
CC(O)CNCCNCc1cccs1 (stereo not drawn)	4.3	0.0	6.2	4.0	4.4	3.9
CC(C)NC(=S)N=Nc1c(O)[nH]c2ccc(C(C)C)cc12	0.5	-2.7	28.6*	-3.8	0.8	1.3
CCN(CC(=O)NCc1ccc(F)cc1)C(=O)c1ccc(C)o1	-1.3	-1.6	-1.3	5.3	1.9	-2.5
Cc1ccc(SCC2=NN(c3nc(C)cc(C)n3)C(=O)C2)cc1	-1.1	-3.2	3.5	36.9*	0.2	0.4
CN(CC(=O)Nc1cccc(F)c1)C(=O)c1cc(-c2ccco2)nc2ccccc12	-3.8	-7.4	-6.5	21.7	4.7	-5.2
CNc1ccc(Br)cc(C(=O)/C=C/c2ccc(Cl)cc2Cl)c1=O	2.5	-7.5	10.5	35.0*	9.5	-7.5
CC(C)c1ccc(NC(=O)CSc2nc3ccccc3nc2N2CCCC2)cc1	-3.0	-2.4	-0.5	3.1	-1.9	-4.0
C=CCN(Cc1ccc(OC)c(OC)c1)C(=O)c1cc2cc(F)ccc2[nH]1	-2.5	2.6	-1.6	0.1	-1.2	-2.3
CC(=O)N1CCn2c3c(c4cc(C)ccc42)CCCC31 (stereo not drawn)	8.3	1.7	9.5	10.2	-3.1	5.3
COC(=O)c1cccc(NC(=O)CC2C(=O)NCCN2C(=O)Nc2ccccc2)c1 (stereo not drawn)	7.1	-2.0	-0.2	5.8	-1.6	1.6
Cc1cccc(-n2nnnc2SCC(=O)Nc2cccc(S(N)(=O)=O)c2)c1	-2.9	1.6	-11.9	0.7	1.8	-4.2
Cc1cc(NC(=O)NC(C(F)(F)F)C(F)(F)F)no1	7.6	1.5	-4.2	1.2	0.4	-3.1
O=C(CN1CCc2cc3c(cc2C1)OCCCO3)Nc1c(F)cccc1F	8.2	1.2	-1.6	1.0	0.9	-1.5
COc1ccc(-n2c(N)c(C(=O)NCc3ccco3)c3nc4ccccc4nc32)c(OC)c1	-23.2	1.1	-10.0	37.0*	-5.8	-6.2
COc1ccc(N(CC(O)CN2CCOCC2)S(=O)(=O)c2ccc(C)cc2)cc1 (stereo not drawn)	-6.4	1.4	-6.3	7.5	-2.0	-5.2
C/C(CCC(=O)O)=N/Nc1ccc([N+](=O)[O-])cc1[N+](=O)[O-]	0.7	-10.3	0.6	38.0*	-2.1	0.9
O=C(NC1CCCC1)C(c1ccc(F)cc1)N(Cc1ccc(F)cc1)C(=O)c1ccn[nH]1 (stereo not drawn)	8.5	2.4	1.5	-6.8	1.3	1.0
CC(NC(=O)CN1C(=O)NC2(CCCCCCC2)C1=O)c1ccccc1 (stereo not drawn)	·	2.2	·	·	·	·
Cc1nc(N/N=C/c2ccc(O)cc2O)cc(N2CCOCC2)n1	4.1	0.3	3.8	6.9	3.4	8.7
CCN(CC)c1cccc(OCC(=O)N(C)CCC#N)c1	-37.9	44.9*	-24.0	-26.7	-28.4	-13.4
Cc1cc([N+](=O)[O-])ccc1-c1ccc(C2Nc3ccccc3C(=O)N2O)o1 (stereo not drawn)	-6.9	1.8	37.0*	-26.7	-1.0	-6.7
Cc1ccc(OCC(=O)N(Cc2ccco2)c2c(N)n(Cc3ccccc3)c(=O)[nH]c2=O)cc1C	4.6	1.9	6.0	·	·	3.2
SMILES	LYPLA2 counter	PAD4 inh	PME-1 primary	GSTO1 inh	Fam108B inh	LYPLA1 counter
COc1ccc(-c2nnc(SCC(=O)NC3CCCC3)n2C)cc1	2.0	-4.3	-2.7	-0.8	2.8	0.5
COc1cc2[nH]c(C(=O)NN)c(N)c2cc1OC	-8.3	8.3	4.0	38.8*	9.4	-4.3
O=C(O)c1ccc(-c2nc(-c3ccccc3)c(-c3cccs3)[nH]2)cc1	3.9	0.8	10.8	-2.2	4.1	2.6
COc1cc([N+](=O)[O-])ccc1N	4.0	2.8	-1.7	6.2	-0.8	1.1
CC(=O)n1cc(CO)c2ccccc21	7.1	0.3	0.6	6.8	-3.5	-2.6
CCN(CC)S(=O)(=O)c1cc(NC(=O)C(C)N2CCN(c3ccccn3)CC2)ccc1C (stereo not drawn)	0.9	-0.9	29.3*	11.9	2.7	1.1
COc1cc(/C=N/NC(=O)c2nc(C)cc(C)n2)ccc1O	3.7	2.4	-0.4	-0.2	-0.7	1.4
O=C(N/C(=C\c1ccc(Cl)cc1)C(=O)N1CCOCC1)c1ccco1	-1.8	-2.4	-2.5	5.9	-1.4	0.7
O=C(CCl)N=c1sccn1Cc1ccccc1Cl	7.8	-40.2	0.9	102.0*	-0.8	2.0
C[C@@H](c1ccccc1)N1C[C@H]2CCCN2c2cc(Br)ccc2S1(=O)=O	·	2.5	·	·	·	·
CC1CCN(CC(=O)N2CCc3ccccc32)CC1	-0.1	-1.9	-2.1	3.7	0.8	-0.2
CCCCN(CC)CCCNC(=O)c1cn(C)c2ccc(S(=O)(=O)N(C)C3CCCCC3)cc2c1=O	6.6	-3.9	40.2*	-6.3	4.0	1.0
O=C(Nc1cccc(S(=O)(=O)NC2=NCCC2)c1)c1cc(-c2ccco2)nc2ccccc12	-2.4	-6.2	5.6	60.5*	7.5	-12.8
O=C(CCl)NC(=O)NC12CC3CC(CC(C3)C1)C2	8.3	0.9	7.8	89.2*	-0.5	-1.5
O=C(Nc1ccc([N+](=O)[O-])cc1)Nc1nc(-c2ccc(Cl)s2)cs1	-15.0	-12.9	44.5*	-8.9	11.4	-24.4
CC(C)c1onc(C(=O)NC2CCCCC2)c1[N+](=O)[O-]	3.3	5.7	1.4	36.9*	0.1	1.7
O=C(Cc1ccc(Br)cc1)NC1CCCc2ccccc21 (stereo not drawn)	1.9	-6.3	9.2	5.8	0.9	5.0
O=C(NCCc1ccccc1)C(c1cccs1)N(C(=O)CCl)c1ccc(Cl)cc1 (stereo not drawn)	-2.6	13.5	1.2	103.4*	0.8	1.8
Cc1cc(C(=O)CC#N)c(C)n1-c1ccc(OC(F)F)cc1	5.8	-9.9	36.1*	-14.3	5.4	-2.9

Screening results: PubChem BioAssay, The Scripps Research Institute Molecular Screening Center
